In PubChem BioAssay (NCI) one finds growth data, which are given here for 14 molecules.

The panel holds about 83,000 compounds, 20% with a hit somewhere; the sample as a whole holds those more often.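 The endpoint reported here, percent growth, reads 100 for growth as untreated, 0 for no net growth and -100 for all cells dead.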 Unmarked numbers belong to inactive results. Activity calls are given as the source filed them. Rule for the calls: active = growth percent below 10; inactive = the rest.

Among the test systems are SR leukemia; RPMI-8226 leukemia; OVCAR-8 ovarian; OVCAR-5 ovarian; OVCAR-4 ovarian; SK-OV-3 ovarian; IGROV1 ovarian; OVCAR-3 ovarian; HS 578T breast; NCI/ADR-RES ovarian.
Test in all cases: NCI-60 one-dose screen, 48 h (100 = growth as untreated, 0 = no growth, -100 = all killed)
Holding throughout (conditions): 10 µM unless noted

`COc1ccc(C(=S)N2CCN(c3ccccc3Cl)CC2)cc1OC`: the growth is 39.9% with SR leukemia; 117% in the test on RPMI-8226 leukemia; 105% with OVCAR-8 ovarian; 95.2% in the test on OVCAR-5 ovarian; 99.9% in the test with OVCAR-4 ovarian; 120% in the test on SK-OV-3 ovarian. For the same molecule, the growth in the test with IGROV1 ovarian is 105%; in the test on OVCAR-3 ovarian it was 104%; in the test with HS 578T breast, 99.4%; in the test on NCI/ADR-RES ovarian it was 108%.
As to `C/C(Nc1ccc(Cl)c(Cl)c1)=C1\CCOC1=O`, the growth is 83.6% in the test on SR leukemia; 61.3% in the test on RPMI-8226 leukemia; 102% in the test with OVCAR-8 ovarian; 87.5% in the test on OVCAR-5 ovarian; 72.4% in the test with OVCAR-4 ovarian; 121% in the test on SK-OV-3 ovarian. Also, the growth was 83.8% in the test with IGROV1 ovarian, 100% in the test with OVCAR-3 ovarian, 98% in the test on HS 578T breast and 86.7% in the test with NCI/ADR-RES ovarian.
In the case of `CC1=NN(c2nc(SCC(=O)Nc3nc4ccc(C)cc4s3)nc(-c3ccccc3)c2C#N)C(=O)C1`, the growth in the test on SR leukemia was 87.2%; in the test with RPMI-8226 leukemia, 110%; with OVCAR-8 ovarian it was 102%; with OVCAR-5 ovarian it was 92.6%; in the test with OVCAR-4 ovarian, 101%; in the test with SK-OV-3 ovarian, 106%. The growth is 83.5% in the test on IGROV1 ovarian, 108% with OVCAR-3 ovarian, 90.5% in the test on HS 578T breast and 100% with NCI/ADR-RES ovarian.
In the case of `COc1ccc(-c2csc(NC(=O)CSc3nc(-c4ccccc4)cc(=O)[nH]3)n2)cc1`, the growth in the test on SR leukemia was 61.1%; in the test on RPMI-8226 leukemia, 41.8%; in the test with OVCAR-8 ovarian, 70.8%; with OVCAR-5 ovarian it was 94.3%; in the test with OVCAR-4 ovarian, 54.2%; in the test on SK-OV-3 ovarian it was 91%. Further, the growth with IGROV1 ovarian is 71.6%; with OVCAR-3 ovarian, 72%; in the test on HS 578T breast, 84.6%; in the test with NCI/ADR-RES ovarian it was 51.3%.
Turning to `CCN(c1ccc(Cl)cc1)c1nc(-c2ccc([N+](=O)[O-])cc2)cs1`, the growth in the test with SR leukemia was 83.4%; in the test with RPMI-8226 leukemia, 91.5%; in the test on OVCAR-8 ovarian it was 103%; in the test on OVCAR-5 ovarian it was 103%; in the test with OVCAR-4 ovarian, 92.7%; with SK-OV-3 ovarian, 95.7%. The growth with IGROV1 ovarian was 73%; in the test with OVCAR-3 ovarian it was 102%; in the test with HS 578T breast, 87%; in the test on NCI/ADR-RES ovarian it was 101%.
Take `O=C1CNC(c2ccccc2)C(c2ccccc2)N1` (stereo not given): the growth in the test with SR leukemia was 106%; in the test with RPMI-8226 leukemia, 75.2%; with OVCAR-8 ovarian it was 98%; in the test on OVCAR-5 ovarian, 86.5%; with OVCAR-4 ovarian, 89%; with SK-OV-3 ovarian, 107%. Besides, the growth in the test with IGROV1 ovarian was 93%; in the test on OVCAR-3 ovarian it was 107%; in the test on HS 578T breast, 86.1%; with NCI/ADR-RES ovarian, 81%.
Take `COC1=CC(c2ccc[nH]2)=N/C1=C\c1[nH]c(C)c(C(=O)OCc2ccccc2)c1C`: the growth with SR leukemia is 9.69% (active); in the test on RPMI-8226 leukemia, -18% (active); in the test on OVCAR-8 ovarian, -26.6% (active); in the test with OVCAR-5 ovarian, -38.5% (active); in the test on OVCAR-4 ovarian, -36.5% (active); in the test on SK-OV-3 ovarian it was 7.66% (active). In addition, the growth is -33.1% (active) in the test with IGROV1 ovarian, -66% (active) in the test on OVCAR-3 ovarian, -37% (active) in the test on HS 578T breast and 0.894% (active) in the test with NCI/ADR-RES ovarian.
Turning to `COc1ccc(C(c2cc(OC)c(OC)c(OC)c2)N2CCN(c3ccccc3)CC2)cc1` (stereo not given), the growth in the test on SR leukemia is 33.2%; in the test on RPMI-8226 leukemia, 89.3%; in the test with OVCAR-8 ovarian, 99.1%; in the test on OVCAR-5 ovarian, 102%; in the test with OVCAR-4 ovarian, 89.9%; with SK-OV-3 ovarian, 78.5%. Besides, the growth with IGROV1 ovarian was 72.7%; in the test with OVCAR-3 ovarian it was 90.1%; in the test with HS 578T breast, 101%; in the test with NCI/ADR-RES ovarian, 85.9%.
As to `C=C1C(=O)O[C@H]2[C@H]1CC/C(COC(=O)CCSCCC(=O)OC/C1=C/CC[C@@]3(C)O[C@H]3[C@H]3OC(=O)C(=C)[C@@H]3CC1)=C\CC[C@@]1(C)O[C@@H]21`, the growth was -15.8% (active) in the test with SR leukemia; -27% (active) with RPMI-8226 leukemia; 9.02% (active) in the test on OVCAR-8 ovarian; -6.34% (active) with OVCAR-5 ovarian; 41.7% with OVCAR-4 ovarian; 93.6% in the test on SK-OV-3 ovarian. The growth with IGROV1 ovarian is -17.3% (active); in the test with OVCAR-3 ovarian, -68.8% (active); with HS 578T breast it was 19.4%; in the test with NCI/ADR-RES ovarian it was 53.4%.
For the molecule `O=C1Nc2ccc(I)cc2C1=O`, the growth with SR leukemia is 100%; in the test with RPMI-8226 leukemia, 144%; with OVCAR-8 ovarian, 90.7%; in the test on OVCAR-5 ovarian it was 98.6%; in the test on OVCAR-4 ovarian, 101%; with SK-OV-3 ovarian, 108%. Besides, the growth in the test on IGROV1 ovarian is 46.6%; with OVCAR-3 ovarian, 74.7%; with HS 578T breast it was 97.8%; with NCI/ADR-RES ovarian, 97.2%.
Turning to `O=C(OCc1ccc2cccc(O)c2n1)N1CCN(C(=O)c2cc3cc(F)ccc3[nH]2)CC1`, the growth was -9.28% (active) in the test on SR leukemia; -26.1% (active) with RPMI-8226 leukemia; -40.6% (active) in the test with OVCAR-8 ovarian; -84.5% (active) in the test with OVCAR-5 ovarian; -71.8% (active) with OVCAR-4 ovarian; 54.3% in the test on SK-OV-3 ovarian. Besides, the growth is -91.4% (active) in the test with IGROV1 ovarian, -79.3% (active) in the test with OVCAR-3 ovarian, -21.2% (active) in the test on HS 578T breast and -21.5% (active) in the test with NCI/ADR-RES ovarian.
With `COc1cc2oc(-c3cccc(NC(=O)c4cccc(Br)c4)c3)cc(=O)c2c(OC)c1OC`, the growth was 43.2% in the test with SR leukemia; 25.5% in the test on RPMI-8226 leukemia; 34.8% in the test on OVCAR-8 ovarian; 87.7% in the test with OVCAR-5 ovarian; 58.7% with OVCAR-4 ovarian; 92.5% with SK-OV-3 ovarian. Besides, the growth is 58.8% in the test with IGROV1 ovarian, 66.5% with OVCAR-3 ovarian, 47.1% with HS 578T breast and 53.1% in the test on NCI/ADR-RES ovarian.
`O=C1N[C@@H]2NC(=[N+]3CCOCC3)N[C@@H]2N1`: the growth was 111% in the test on SR leukemia; 106% with RPMI-8226 leukemia; 105% in the test on OVCAR-8 ovarian; 97.9% in the test with OVCAR-5 ovarian; 107% in the test with OVCAR-4 ovarian; 104% with SK-OV-3 ovarian. The growth was 104% in the test with IGROV1 ovarian, 117% in the test with OVCAR-3 ovarian, 98.2% in the test with HS 578T breast and 102% in the test with NCI/ADR-RES ovarian.
`COc1ccc2c(O)c(/C=C3\N=Nc4ccccc43)oc2c1C[C@@H]1CCNC[C@H]1F`: the growth is -38.5% (active) in the test on SR leukemia; 91.9% in the test on RPMI-8226 leukemia; 0.196% (active) with OVCAR-8 ovarian; 67.8% in the test with OVCAR-5 ovarian; 64.9% with OVCAR-4 ovarian; 90.5% with SK-OV-3 ovarian. Moreover, the growth in the test with IGROV1 ovarian is 76.4%; in the test on OVCAR-3 ovarian, 94%; in the test with HS 578T breast it was 60.3%; in the test with NCI/ADR-RES ovarian it was 72.1%.
